Source: PubChem (National Center for Advancing Translational Sciences (NCATS))
An excerpt weighted towards active compounds, which were near 3% of everything screened.
KCNH2 3.1 inh: blocks the human KCNH2 3.1 channel isoform; U2OS KCNH2 3.1, thallium flux FluxOr; hits give low values; activity change, % (tested at about 1.8 µM); 340,000 compounds, 0.95% hits;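 active = maximum activity change below -70%; inconclusive = maximum activity change from -70% to -50%; inactive = maximum activity change above -50%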;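 also: thallium influx rate constant from kinetic fluorescence after stimulation buffer; % is scaled to controls: 0 for no effect and ±100 for the full control effect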
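Normalized rate constant (relative to positive and negative DMSO controls) derived from a 2 min kinetic fluorescence read after stimulation; U2OS cells expressing the 3.1 isoform via virus at 1.77 x 10^8 /mL.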
12-LOX inh: blocks human arachidonate 12S-lipoxygenase | purified 12hLO, xylenol orange hydroperoxide absorbance | 580,000 compounds, 1.1% hits | Potency, µM (highest dose often 108 µM), without a hit: at the highest dose activity change, negative = inhibition, actives largely listed as inhibitors; active = well fitted inhibition curve with a large enough effect; inconclusive = small, poorly fitted or top-dose-only effect, or another doubt; inactive = no such curve, though single readings can be large or run the other way; also: potency is read from the fitted curve at half-maximal effect; % is scaled to controls: 0 for no effect and ±100 for the full control effect
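Purified human 12hLO at 150 nM in 25 mM Hepes, 0.01% Triton X-100, pH 7.0, preincubated 15 min at room temperature with compound. Reaction started with 40 uM arachidonic acid, 30 min at room temperature. Hydroperoxide measured by Fe-xylenol orange, 573/405 nm absorbance ratio.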
Chronic BCR inh: inhibitors of chronic active B-cell receptor signaling; ABC-DLBCL IkBa-CBG/CBR reporter, luminescence ratio, 4 h; Potency, µM (doses to about 46.1 µM), without a hit: top-dose activity change, negative = inhibition, usual class: inhibitors; 340,000 compounds, 0.05% hits; AID 493014; active = well fitted inhibition curve with a large enough effect in the signal ratio, with a control signal flat, not every such curve was filed as active; inconclusive = small, poorly fitted or top-dose-only effect, or effect the other way, or a change in a side signal; the % refers to the signal ratio;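 also: potency is read from the fitted curve at half-maximal effect; plate controls were basal doxycycline-induced cells for no effect and cells given 10 µM MG132 for full effect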
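Cell line TMD8 (human ABC DLBCL), stably expressing tet-inducible CBG68-IkBa fusion and CBR; IMDM/0.5% FBS; cpd up to 46 uM; dox induction, 4 h, 37C/5% CO2; dual luminescence; green/red ratio; MG132 control.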
KCNH2 WT inh: KCNH2 (human, wildtype) channel inhibition; 340,000 compounds, 0.37% hits; activity change, % at 1.84 µM; U2OS, BacMam KCNH2, thallium flux FluxOr; hits give low values;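 active = maximum activity change below -70%; inconclusive = maximum activity change between -70% and -50%; inactive = maximum activity change above -50%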; also: % is scaled to controls: 0 for no effect and ±100 for the full control effect
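U2OS cells transduced with wild-type KCNH2 virus are loaded with FluxOr dye for 45 min, and thallium flux is measured in kinetic reads before and after stimulation buffer. Rate constants are normalized to DMSO controls.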
LDHA block: LDHA (human) enzyme inhibition | P00338 | purified LDHA, NADH/diaphorase-resazurin fluorescence; hits give low values | activity change, % (values are at about 110 or 230 µM) | 480,000 compounds, 0.15% hits | AID 1347041; in the data active = activity change below about -30%; inconclusive = mostly about -25% to -30%;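 also: plate controls were DMSO wells for no effect and wells without enzyme for full effect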
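Human LDH5 (2 nM) was incubated with 0.06 mM NADH and 0.2 mM pyruvate for 5 min at room temperature in Tris pH 7.4. Remaining NADH was coupled through diaphorase/resazurin, and resorufin fluorescence was read at 0 and 20 min.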
ClpP mod: qHTS Assay for Activators of ClpP | purified B. subtilis ClpP, FRET peptide cleavage, 20 min | ATP-dependent Clp protease proteolytic subunit (Bacillus subtilis (strain 168)), P80244 | Potency, µM (doses to about 57.5 µM), for the others: at the highest dose activity change, negative = active | 340,000 compounds, 1.9% hits; active = well fitted falling curve with a large enough effect; inconclusive = small, poorly fitted or top-dose-only effect; inactive = no such curve, though single readings can be large or run the other way; also: potency is read from the fitted curve at half-maximal effect; the source files actives as falling curves though it sought activators and does not explain the sign; nearly all actives have a fitted effect of over 65% in size
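FRET quenching reversal measured ClpP activation: 10 microg/mL B. subtilis ClpP at pH 8 with the FRET-FV decapeptide, read at 430 nm after 320 nm excitation. The 20-min minus 0-min signal was scaled between DMSO/no-enzyme wells and ADEP (5.8 microM final).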
Active calls of the source: *; ? = inconclusive; · = no result given; [ ] = another dose, or the depositor's remark.

SMILES	KCNH2 3.1 inh	12-LOX inh	Chronic BCR inh	KCNH2 WT inh	LDHA block	ClpP mod
COC(=O)C1=CN(C)C=C(C(=O)OC)C1c1cccs1	·	-8%	·	·	9	·
N=c1c2c(-c3ccccc3)c(-c3ccccc3)n(Cc3ccco3)c2ncn1CCCn1ccnc1	-71*	3%	?	-17	-4	2%
Cc1ccc2c(C)c(C(=O)NCC(c3cccs3)N3CCOCC3)oc2c1 (centres undefined)	·	?	·	·	-7	·
CCc1ccc([C@@H]2c3c(C)nn(-c4ccccc4)c3NC(=O)[C@H]2NC(=O)c2ccccc2)cc1	·	?	·	·	3	·
O=C(CCS(=O)(=O)c1ccc(F)cc1)Nc1ccccc1-c1ccccc1	·	-28%	·	·	-1	·
COc1cccc(CNC(=O)c2ccc(NC(=O)N3CCSc4nc(C)cc(C)c43)cc2)c1	·	13%	·	·	7	·
O=C(Nc1nc(-c2cccc3ccccc23)cs1)c1cccs1	·	?	·	·	9	·
CCCn1cc(C2CCN(S(=O)(=O)c3c(C)c(C)cc(C)c3C)CC2)c2ccccc21	·	5%	·	·	·	·
N#Cc1ccc(CSc2ccccc2C(=O)NCCc2ccc3c(c2)OCCO3)cc1	·	?	·	·	-9	·
CCn1c(CCCOc2ccc(Cl)cc2C)n[nH]c1=S	·	18µM*	·	·	-2	·
CC(C)Cc1ccc(CN2C(C)C(=O)N(Cc3cn(Cc4ccco4)nn3)CCS2(=O)=O)cc1 (centres undefined)	·	14µM*	·	·	-4	3%
CC(C)/C=C1\CC/C(=C\c2ccc(N(C)C)cc2)C1=O	-79*	-17%	?	-34	-3	-1%
COc1cc(CN2CCN(Cc3ccc(C)cc3)CC2)cc(OC)c1	·	0.5µM*	·	·	4	·
Nc1c(S(=O)(=O)c2cccs2)c2nc3ccccc3nc2n1CCc1ccccc1	·	0%	?	·	·	·
CS(=O)(=O)NCCCNc1ccc(C(F)(F)F)cc1[N+](=O)[O-]	-1	13%	-2%	-18	2	1%
CCCc1noc(-c2ccn3c(CNC(=O)Cc4ccccc4Cl)nnc3c2)n1	·	45µM*	·	·	·	·
COc1ccc(-c2ccc([C@H]3[C@H]4C=CC[C@@H](C)[C@@H]4C(=O)N3Cc3ccccc3)c(F)c2)cc1	10	-19%	12%	1	-2	20µM*
CCN1CCN(C(=O)/C=C/c2c(F)cccc2Cl)CC1	-2	?	-1%	1	-7	-2%
Cc1scc(C(=O)NCc2ccccn2)c1C	·	62%	·	·	7	·
O=C(c1ccccc1)N1CCC(N2CC3CCCN3C2=O)CC1 (centres undefined)	·	34%[176 µM]	·	·	·	·
Cc1onc(-c2c(F)cccc2Cl)c1C(=O)NCc1ccc2c(c1)OCO2	10	397%	6%	-3	-8	28µM*
COCCN1Cc2cccc(C(=O)Nc3cccc(-c4nc5ccccc5[nH]4)c3)c2C1=O	-73*	-13%	-6%	26	-7	·
Cc1ccc(-c2cc(C(=O)OCC(N)=O)c3ccccc3n2)cc1	·	?	·	·	-1	·
Cc1cc(N)n2ncc(-c3ccc(Cl)cc3)c2n1	13	17%	?	-2	2	22µM*
Cc1ccc(-c2nc3ccc(Br)cn3c2Cc2ccsc2)cc1	·	3.2µM*	·	·	0	-3%
O=C(CCCOc1ccccc1)Nc1ccccc1C(F)(F)F	-3	-25%	7%	2	-6	2%
CCNC(=O)[C@@H]1CCCN1[C@@H](C(=O)NC)c1ccccc1F	·	-9%[176 µM]	·	·	·	·
C=CCNC(=S)NN=C1CCCCCCC1	1	14µM*	?	3	-6	0%
CCC(NC(=O)/C=C/c1ccccc1)c1cccs1 (centres undefined)	·	-17%	·	·	3	·
COc1ccc(OC)c(-c2cc3ccc(O)cc3oc2=O)c1	·	-5%	·	·	-6	·
